Measured values taken from PubChem BioAssay (Tox21).
Results filed as inconclusive are left out. The source made the active and inactive calls. Unless noted, the call rests on the fitted dose curve; in most records, active means well fitted curve in the direction sought with a large enough effect in the repeat runs; inconclusive means weak or mixed curves; inactive means no such curve, though single readings can be large; an effect the other way counts as inactive or inconclusive.

Assays:
[1] = qHTS assay for small molecule agonists of the p53 signaling pathway (AID 651631; calls by dose curve; further: nearly all actives have a fitted effect of over 15% in size)
Procedure, shortened: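 HCT-116 p53RE-bla reporter line, 16 h compound treatment at 37 °C, then fluorescence after 2 h with B/G FRET substrate.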

[2] = qHTS assay for small molecule agonists of the p53 signaling pathway - cell viability (AID 651633; calls by dose curve;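 further: p53RE-bla HCT reporter cells with a stable beta-lactamase p53 reporter; series mostly up to about 83 µM; nearly all actives have a fitted effect of over 30% in size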)
Procedure, shortened: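 p53RE-bla cells, seeded at 4,000 per well and rested 5 h at 37 C/5% CO2, received compounds in DMSO for 16 h at 37 C. CellTiter-Glo was then added, and luminescence was read after 30 min at room temperature to gauge cytotoxicity.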

[3] = qHTS assay for small molecules that induce genotoxicity in human embryonic kidney cells expressing luciferase-tagged ATAD5 - cell viability (AID 651634; calls by dose curve; further: nearly all actives have a fitted effect of over 25% in size)
Procedure, shortened: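 15.5 hr compound or vehicle exposure of HEK293T cells expressing luciferase-tagged ATAD5 at 37C; live-cell protease activity is read by fluorescence after 30 min of CellTiter-Fluor.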

[4] = qHTS assay for small molecule disruptors of the mitochondrial membrane potential - cell viability (AID 720634; calls by dose curve;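 further: human HepG2 liver cancer cells; series mostly up to about 83 µM; nearly all actives have a fitted effect of over 20% in size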)
Procedure, shortened: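 In this qHTS format, HepG2 cells plated overnight were pinned with compound, incubated 1 hr, and assayed for ATP luminescence with CellTiter-Glo after m-MPI dye addition.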

[5] = qHTS assay for small molecule disruptors of the mitochondrial membrane potential (AID 720635)
Procedure, shortened: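 HepG2 cells (2,000/well) attached overnight at 37C, then took compound for 1 hr at 37C, 5% CO2. Mito-MPS dye was added for 30 min; fluorescence was read at 490/535 nm (monomers) and 540/590 nm (aggregates).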

[6] = qHTS assay to test for compound auto fluorescence at 590 nm (red) in HepG2 cells (AID 720674)
Procedure, shortened: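 Rose Bengal sodium served as the red fluorophore standard. HepG2 monolayers (overnight attachment, MEM with 10% FBS) were exposed to test compounds for 1 hr at 37 C and read at Ex 540/Em 590 nm.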

[7] = qHTS assay to test for compound auto fluorescence at 535 nm (green) in HepG2 cells (AID 720675)
[8] = qHTS assay to test for compound auto fluorescence at 460 nm (blue) in HEK293 cells (AID 720678)
Procedure, shortened: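 Auto fluorescence in the blue band was quantified as triamterene equivalency. HEK293 cells were seeded at 2,000/well, dosed after a 4-5 hr attachment, and kept overnight at 37C before the 405/460 nm reading.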

[9] = qHTS assay to test for compound auto fluorescence at 590 nm (red) in HEK293 cells (AID 720679)
Procedure, shortened: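 Autofluorescence equivalency to Rose Bengal sodium, 540/590nm, in HEK293 cells exposed overnight to 23 nL compound per well.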

[10] = qHTS assay to test for compound auto fluorescence at 535 nm (green) in HEK293 cells (AID 720680)
[11] = qHTS assay to test for compound auto fluorescence at 460 nm (blue) in HEK293 cell free culture (AID 720681)
Procedure, shortened: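 Test compounds were pinned into cell-free culture medium (DMEM with 10% FBS) and fluorescence was read directly at Ex/Em 405/460 nm. Signals were expressed as fluorescence equivalents of triamterene, with DMSO vehicle as control.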

[12] = qHTS assay to test for compound auto fluorescence at 535 nm (green) in HEK293 cell free culture (AID 720682)
Procedure, shortened: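 Steps: dispense DMEM/10% FBS into empty wells; pin in compound or DMSO; measure fluorescence at 485/535 nm. Values are fluorescein equivalents.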

[13] = qHTS assay to test for compound auto fluorescence at 590 nm (red) in HEK293 cell free culture (AID 720683)
Procedure, shortened: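 Tox21 10K library compounds were pinned into cell-free DMEM with 10% FBS and fluorescence was read at excitation 540 nm. Activity is expressed as Rose Bengal sodium equivalency.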

[14] = qHTS assay to test for compound auto fluorescence at 590 nm (red) in HepG2 cell free culture (AID 720684)
Procedure, shortened: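 Ex 540 / Em 590 nm read of compound in cell-free MEM (10% FBS). Rose Bengal sodium reference.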

[15] = qHTS assay to test for compound auto fluorescence at 460 nm (blue) in HepG2 cell free culture (AID 720685)
Procedure, shortened: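 Cell-free plates of MEM plus 10% FBS received 23 nL compound or DMSO vehicle; blue-channel (405/460 nm) intensity scored against triamterene as reference fluorophore.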

[16] = qHTS assay to test for compound auto fluorescence at 535 nm (green) in HepG2 cell free culture (AID 720686)
[17] = qHTS assay to test for compound auto fluorescence at 460 nm (blue) in HepG2 cells (AID 720687)
Procedure, shortened: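 Cells (2,000/well in MEM with 10% FBS) attached overnight at 37 C, then were exposed to compound or DMSO for 1 hr at 37 C, 5% CO2. Fluorescence read at Ex/Em 405/460 nm, expressed as triamterene-equivalent signal.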

[18] = target: Glucocorticoid receptor (Homo sapiens) (UniProt P04150); experiment: qHTS assay to identify small molecule agonists of the glucocorticoid receptor (GR) signaling pathway (AID 720691; active means well fitted activation curve with a large enough effect in the signal ratio in the repeat runs, not every such curve was filed as active; the % refers to the signal ratio)
Sequence of Glucocorticoid receptor (Homo sapiens) (P04150 whole entry, looked up): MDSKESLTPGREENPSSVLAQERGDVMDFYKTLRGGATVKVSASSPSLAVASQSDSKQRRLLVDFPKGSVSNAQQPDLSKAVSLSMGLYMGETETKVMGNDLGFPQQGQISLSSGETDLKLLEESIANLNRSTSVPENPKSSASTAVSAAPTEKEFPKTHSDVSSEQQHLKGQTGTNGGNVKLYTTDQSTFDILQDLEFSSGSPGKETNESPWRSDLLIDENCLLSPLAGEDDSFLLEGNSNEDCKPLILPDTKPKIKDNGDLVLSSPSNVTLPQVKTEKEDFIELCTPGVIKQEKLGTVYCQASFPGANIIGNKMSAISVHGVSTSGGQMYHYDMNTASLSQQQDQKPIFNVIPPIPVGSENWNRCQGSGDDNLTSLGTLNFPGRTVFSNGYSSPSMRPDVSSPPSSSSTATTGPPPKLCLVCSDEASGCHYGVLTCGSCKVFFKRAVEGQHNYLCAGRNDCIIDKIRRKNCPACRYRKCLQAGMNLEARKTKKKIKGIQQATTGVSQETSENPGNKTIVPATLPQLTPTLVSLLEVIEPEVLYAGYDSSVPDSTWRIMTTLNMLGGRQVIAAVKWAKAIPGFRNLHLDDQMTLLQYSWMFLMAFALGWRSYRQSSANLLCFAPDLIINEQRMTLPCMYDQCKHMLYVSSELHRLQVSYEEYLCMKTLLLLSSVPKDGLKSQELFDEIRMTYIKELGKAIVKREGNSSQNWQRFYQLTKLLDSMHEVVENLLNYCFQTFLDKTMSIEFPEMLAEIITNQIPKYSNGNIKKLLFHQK
Procedure, shortened: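 Measures GR pathway activation through a GRE-beta-lactamase reporter stably integrated in HeLa cells, with 18 h compound treatment at 37 C and fluorescence detection using a FRET substrate.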

[19] = target: Glucocorticoid receptor (Homo sapiens) (UniProt P04150); experiment: qHTS assay to identify small molecule antagonists of the glucocorticoid receptor (GR) signaling pathway (AID 720692; active means well fitted inhibition curve with a large enough effect in the signal ratio in the repeat runs, not every such curve was filed as active; the % refers to the signal ratio)
Procedure, shortened: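 Tox21 10K library screened in concentration-response for blockade of dexamethasone (5 nM final)-induced GRE-bla reporter activity in HeLa cells; 18 h treatment, fluorescence read.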

[20] = qHTS assay for small molecules that induce genotoxicity in human embryonic kidney cells expressing luciferase-tagged ATAD5 (AID 651632); further: nearly all actives have a fitted effect of over 15% in size
Procedure, shortened: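 Concentration-response screen for ATAD5 upregulation in HEK293T luciferase reporter cells; 16 hr treatment at 37C, then luminescence after 30 min with Amplite at room temperature.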

Measured: Potency

O=c1ccc(=O)[nH][nH]1
not listed: [18] | [19] | [20]
inactive: all other assays above

[O-][Cl+2]([O-])O
not listed: [3] | [12] | [18] | [19] | [20]
inactive: all other assays above

Clc1cccc(Cl)c1Cl
not listed: [1] | [12] | [20]
inactive: all other assays above

O=Cc1cccc(Oc2ccccc2)c1
not listed: [1] | [2] | [5]
inactive: all other assays above

CC(C)=C[C@@H]1[C@@H](C(=O)OCc2coc(Cc3ccccc3)c2)C1(C)C
not listed: [1] | [5] | [7] | [19]
inactive: all other assays above

C=CC(N)=O
not listed: [3] | [20]
inactive: all other assays above

CC1C=[C-]C=C1.[C-]#[O+].[C-]#[O+].[C-]#[O+].[Mn]
not listed: [1] | [7] | [19]
inactive: all other assays above

Cc1[nH]c(=O)n(C(C)(C)C)c(=O)c1Cl
not listed: [1] | [7] | [12] | [18] | [19]
inactive: all other assays above
